Screening results from PubChem.
GC-B act: GC-B (human) receptor activation | P20594 | HEK293-GC-B cells, CNP EC30, cGMP TR-FRET; 0% at EC30 CNP, 100% saturating CNP | activation, % at 10 µM | 370,000 tested, 0.11% active | AID 1920062;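 active means activation at 10 µM reaching about 35% in either raw or pattern-adjusted values, limit read from the data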
MsrA act: activators of bovine methionine sulfoxide reductase A; purified bovine MsrA, absorbance read-out; AID 602163; 360,000 tested, 0.3% active; activation, % at 10.6 µM; in the data active means activation above about 7.5%
MsrA inh: inhibitors of bovine MsrA; purified bovine MsrA, absorbance read-out; inhibition, % at 15.5 µM; 360,000 tested, 0.75% active; AID 651718; in the data active means inhibition above about 4.5%
GC-A act: GC-A (human) enzyme activation | P16066 | HEK293 GC-A cells, cGMP TR-FRET, EC30 ANP; 0% at EC30 ANP, 100% saturating ANP | activation, % at 10 µM | 370,000 tested, 0.14% active | AID 1671463; in the data active means activation above about 40%
MsrA act confirm: confirmation of bovine methionine sulfoxide reductase A activators; AID 602270; shares compounds with MsrA act; activation, % at 10.6 µM; 1,000 tested, 12% active; purified bovine MsrA, absorbance read-out; in the data active means activation above about 4%;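 further: enzyme coupled to thioredoxin and thioredoxin reductase with NADPH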
Hits are given with their value. Hits are enriched below; roughly 1.2% of the tested compounds scored in any of these assays.

For CCCCN1CCN(C2=NC(=O)N(c3ccc(Br)cc3)C(=O)C2)CC1 the results were GC-B act inactive and GC-A act inactive.
For Cc1c(NC(=O)C(C)N2C(=O)C3CCCCC3C2=O)c(=O)n(-c2ccccc2)n1C (configuration not stated) the results were GC-B act inactive, MsrA act 10, MsrA inh inactive, GC-A act inactive and MsrA act confirm inactive.
Screening COc1ccc(/C=N/Nc2nc(=O)[nH]nc2C)cc1OC returned GC-B act inactive, MsrA act inactive, MsrA inh inactive and GC-A act inactive.
Screening CN(C)c1ccc2nc3ccc(=[N+](C)C)cc-3sc2c1 returned GC-B act inactive, MsrA act 23, MsrA inh 8.2, GC-A act inactive and MsrA act confirm 7.9.
O=C(NCCc1ccccc1)c1c(F)cccc1F was read as GC-B act inactive, MsrA act 11, MsrA inh inactive, GC-A act inactive and MsrA act confirm inactive.
For CC[C@H]1C(=O)[C@@H](Cc2ccccc2)[C@@H]2CCN3C(=O)CCC[C@H]1[C@H]23 the results were GC-B act inactive, MsrA act 17, MsrA inh inactive, GC-A act inactive and MsrA act confirm inactive.
Screening COC(=O)[C@]12CCCCC=C1N(Cc1ccc(OC)cc1)C(=O)[C@@H]2CC(=O)NCc1ccc(OC)c(OC)c1 returned GC-B act inactive and GC-A act inactive.
Screening CCc1ccc(C(O)(C(C)C)C(CN2CCOCC2)c2ccccc2)cc1 (configuration not stated) returned GC-B act inactive, MsrA act 8.1, MsrA inh inactive, GC-A act inactive and MsrA act confirm inactive.
`COc1ccccc1NC(=O)c1ccccc1Nc1ccccc1` gave GC-B act inactive, MsrA act 10, MsrA inh inactive, GC-A act inactive and MsrA act confirm inactive.
For CC(C)c1ncc(C(O)c2cccc3ccccc23)n1C (configuration not stated) the results were GC-B act inactive, MsrA act 13, MsrA inh inactive, GC-A act inactive and MsrA act confirm inactive.
Screening O=C(NCc1ccccc1)[C@H]1CCCN1C(=O)[C@H]1CCCN1C(=O)c1ccccc1C(F)(F)F returned GC-B act inactive, MsrA inh inactive and GC-A act inactive.
`COC(=O)[C@]12C[C@H](CC(=O)NCc3cccs3)C(=O)N(Cc3cccc4ccccc34)C1=C[C@H](C(C)C)O[C@@H]2C1CC1` gave GC-B act inactive and GC-A act inactive.
`COc1ccc(N(CC(=O)NCc2ccc(C)cc2)S(=O)(=O)c2c(C)nn(C)c2C)cc1` gave GC-B act inactive, MsrA act 9.7, MsrA inh inactive, GC-A act inactive and MsrA act confirm inactive.
For CC1(C)CC(=O)N(CC(=O)N2CCN(c3cccc(Cl)c3Cl)CC2)c2ccccc2S1(=O)=O the results were GC-B act inactive and GC-A act inactive.
`Clc1ccc(-c2nnc(SCc3cccc4ccccc34)n2Cc2ccco2)cc1` gave GC-B act inactive and GC-A act inactive.
Screening COc1ccc(S[C@]2(C(=O)N(C)C)CC(=O)N(c3ccc(C#N)cc3)[C@@H]2c2ccc(OC)cc2)cc1 returned GC-B act inactive and GC-A act inactive.
CCC(Oc1ccccc1OC)C(=O)Nc1ccc2c(c1)OCCO2 (configuration not stated) was read as GC-B act inactive, MsrA act 16, MsrA inh inactive, GC-A act inactive and MsrA act confirm inactive.
`CC/C(=N/NC(=O)c1ccc(Br)o1)c1ccc(Cl)cc1` gave GC-B act inactive, MsrA act 8.3, MsrA inh inactive, GC-A act inactive and MsrA act confirm inactive.
O=C(C1CCCN(S(=O)(=O)c2ccccc2[N+](=O)[O-])C1)N1CCN(Cc2ccccc2)CC1 (configuration not stated) was read as GC-B act inactive and GC-A act inactive.
`CCN(CC)c1ccc(SS(=O)(=O)O)cc1` gave GC-B act inactive, MsrA act inactive, MsrA inh inactive and GC-A act inactive.
Screening CC1CCN(C(=O)c2ccc3c(c2)C(=O)c2ccccc2-3)CC1 returned GC-B act inactive, MsrA act inactive, MsrA inh inactive and GC-A act inactive.
CC(=O)Nc1ccc(C(=O)OCC(=O)c2cccc([N+](=O)[O-])c2)cc1 was read as GC-B act inactive, MsrA act 8.4, MsrA inh inactive, GC-A act inactive and MsrA act confirm inactive.
Cc1c(Cl)cccc1Nc1n[nH]c(=S)s1 was read as GC-B act inactive, MsrA act 9.6, MsrA inh inactive, GC-A act inactive and MsrA act confirm inactive.
C/C(Cl)=C/Cn1c(NCCN(C)C)nc2c1c(=O)n(C)c(=O)n2C was read as GC-B act inactive, MsrA act inactive, MsrA inh inactive and GC-A act inactive.
CC(Nc1c([N+](=O)[O-])c(=O)oc2ccccc12)C(Cl)c1ccccc1 (configuration not stated) was read as GC-B act inactive, MsrA act inactive, MsrA inh inactive and GC-A act inactive.
CC(=O)c1c(C)n(-c2ccccc2)c2ccc(O)cc12 was read as GC-B act inactive, MsrA act inactive, MsrA inh inactive and GC-A act inactive.
Screening Cc1nc2ccccn2c1-c1ccnc(=S)[nH]1 returned GC-B act inactive, MsrA act 8.8, MsrA inh inactive, GC-A act inactive and MsrA act confirm inactive.
For CCCC1S/C(=N/N=C/c2cccs2)NC1=O (configuration not stated) the results were GC-B act inactive, MsrA act inactive, MsrA inh inactive and GC-A act inactive.
For COc1cc(/C=N/NC(=O)c2cccc([N+](=O)[O-])c2)ccc1OCc1ccc(C)cc1 the results were GC-B act inactive, MsrA act 8.3, MsrA inh inactive, GC-A act inactive and MsrA act confirm inactive.
`COc1ccc(C)cc1S(=O)(=O)Nc1cccc(SC)c1` gave GC-B act inactive, MsrA act 8.8, MsrA inh inactive, GC-A act inactive and MsrA act confirm inactive.
O=C(COC(=O)Cc1ccsc1)Nc1ccccc1 was read as GC-B act inactive, MsrA act 25, MsrA inh inactive, GC-A act inactive and MsrA act confirm inactive.
CCOC(=O)c1cnc(Nc2nc3ccccc3o2)nc1CSc1nnc(C)s1 was read as GC-B act inactive, MsrA act 15, MsrA inh inactive, GC-A act inactive and MsrA act confirm inactive.
Screening COc1ccc(-c2n[nH]c(C)c2-c2ccc(Cl)cc2)c(O)c1 returned GC-B act inactive, MsrA act inactive, MsrA inh inactive and GC-A act inactive.
Screening C[C@@H]1COc2cc(N3CCSCC3)ccc2S(=O)(=O)N1C returned GC-B act inactive and GC-A act inactive.
`COC(=O)[C@H](CC(C)C)N(CCCc1cn(CC2CCCCC2)nn1)S(=O)(=O)c1ccc(F)cc1Br` gave GC-B act inactive and GC-A act inactive.
For O=C(CCSc1ccccn1)c1ccccc1 the results were GC-B act inactive, MsrA act 7.8, MsrA inh inactive, GC-A act 52 and MsrA act confirm inactive.
